Compound activity (PubChem)
Only some compounds are listed: those with a hit (about 1.2% of all), similar ones and a draw of the others.
Giardia FBPA inh: inhibitors of Giardia lamblia fructose-1,6-bisphosphate aldolase. purified Giardia FBPA. A8B2U2. Potency, µM (series often up to 59.6 µM), most hits filed as inhibitors. 290,000 tested, 0.71% active; note: nearly all actives have a fitted effect of over 55% in size
Target sequence (A8B2U2 whole entry, looked up): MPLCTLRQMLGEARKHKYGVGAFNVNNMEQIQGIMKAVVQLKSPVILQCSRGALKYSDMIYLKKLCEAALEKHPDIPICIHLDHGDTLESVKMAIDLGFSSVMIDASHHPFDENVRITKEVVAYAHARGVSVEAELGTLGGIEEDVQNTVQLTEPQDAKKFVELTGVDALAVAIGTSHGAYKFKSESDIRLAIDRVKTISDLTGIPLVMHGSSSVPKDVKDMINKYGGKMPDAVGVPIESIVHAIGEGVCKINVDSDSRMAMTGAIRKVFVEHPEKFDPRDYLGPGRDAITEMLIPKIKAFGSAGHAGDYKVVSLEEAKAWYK
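Giardia FBPA (40 nM reagent) was preincubated 10 min at RT with compound (up to 57.5 uM final), then substrate plus GAPDH/TPI/NAD/arsenate coupling system with diaphorase/resazurin was added; resorufin fluorescence (525/598 nm) was read after 20 min.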
LmPK inh: inhibitors of Leishmania mexicana pyruvate kinase | Q27686 | purified LmPK, Kinase-Glo ATP luminescence, 1 h | Potency, µM (top dose mostly 57.5 µM), actives largely listed as inhibitors | 290,000 tested, 0.37% active | AID 1721
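Pyruvate kinase activity monitored as ATP production (luciferase luminescence). Conditions: 0.1 nM enzyme, 0.5 mM PEP, 0.1 mM ADP, 1 h, RT; normalized against uninhibited and no-enzyme wells.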
NS1 inh: blocks influenza NS1 protein function. Potency, µM (series often up to 46.1 µM). 270,000 tested, 0.4% active. AID 2326; calls by dose curve; note: actives are rising curves; nearly all actives have a fitted effect of over 50% in size
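Recovery from NS1-induced slow growth read by OD600 in budding yeast switched to galactose assay medium (pH 6.0, -URA) at 1:100 dilution. Compound 23 nl per well; the matching strain lacking NS1 serves as control.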
TbPYK inhibitor: inhibitors of Trypanosoma brucei pyruvate kinase; Q57TT1; TbPYK enzyme, Kinase-Glo Plus ATP luminescence, 45 min; Potency, µM (doses to about 76.8 µM), usual class: inhibitors; 410,000 tested, 0.12% active; note: nearly all actives have a fitted effect of over 50% in size
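Assay buffer: 50 mM TEA pH 7.2, 100 mM KCl, 10 mM MgCl2, 0.05% BSA, 0.01% Tween-20. Pyruvate kinase from T. brucei plus substrate met compound, then ADP (130 uM final). Luminescence was read post 45 min RT.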
AMA1-RON2 inh: inhibitors of Plasmodium falciparum AMA1-RON2 interaction; AlphaScreen AMA1-biotinylated RON2 peptide binding; Potency, µM (titrated, usually from 58.2 µM), usual class: inhibitors; 360,000 tested, 0.2% active; AID 720542; note: nearly all actives have a fitted effect of over 45% in size
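AMA1 (3D7) with his tag at 25 nM final met compounds first, then biotinylated RON2 peptide at 25 nM; detection used donor plus acceptor beads, 10 µg/mL apiece, read by AlphaScreen after 30 min at room temperature.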
NS1 inh valid: influenza NS1 function inhibition validation. shares compounds with NS1 inh. influenza NS1 function cell assay, 15-point titration. activity change, negative = inhibition, % at 32.9 µM. 1,400 tested, under 10 active. AID 492980; calls by dose curve
Large screens that a line does not name were inactive (follow-up assays come after a bar, where shown). Unless noted, calls come from the whole dose curve; as a rule, active = well fitted curve in the direction sought with a large enough effect; inconclusive = small, poorly fitted or top-dose-only effect, or another doubt; inactive = no such curve, though single readings can be large; an effect the other way counts as inactive or inconclusive.

CCOC(=O)C1(Cc2cccc(OC)c2)CCCN(C(=O)CCN2CCCO2)C1 (stereo unspecified)	NS1 inh inconclusive (no result: Giardia FBPA inh) | NS1 inh valid inactive
C=CCN1CC[C@]23c4c5ccc(O)c4OC2C(=O)CC[C@@]3(O)C1C5 (stereo partly specified)	NS1 inh 13µM | NS1 inh valid inactive
CC(O)/C=C/c1cccc[n+]1C (stereo unspecified)	NS1 inh 13µM | NS1 inh valid inactive
O=C(Cc1ccccc1)Nc1c(C(=O)N2CCN(c3ccc(F)cc3)CC2)oc2ccccc12	none (no result: Giardia FBPA inh, LmPK inh, NS1 inh, AMA1-RON2 inh)
CCOC(=O)C1=C(C)N=C2SC(C(=O)OC)=CC(=O)N2C1c1ccc(F)cc1 (stereo unspecified)	NS1 inh inconclusive
CN(C(=O)CSc1nc2ccc(NC(=O)COc3ccccc3Cl)cc2s1)c1ccccc1	none (no result: Giardia FBPA inh, LmPK inh, NS1 inh, AMA1-RON2 inh)
CC1CCN(C(=O)Cn2c(=O)oc3ccccc32)CC1	NS1 inh 3.5µM | NS1 inh valid inactive
Cc1nn(Cc2ccccc2Cl)c(Cl)c1C(=O)OCC(=O)NC(=O)NC1CCCCC1	NS1 inh 22µM | NS1 inh valid inactive
CCCN1CCC(=O)N(CCSc2ccc(Br)cc2)CC1	none (no result: LmPK inh, NS1 inh, TbPYK inhibitor, AMA1-RON2 inh)
CCOc1ccc(NC(=O)c2c(NC(=O)CNCCN3CCOCC3)sc3c2CCC3)cc1	NS1 inh 2.8µM | NS1 inh valid inactive
Cc1nnc(NC(=O)CSc2ncc(-c3ccccc3)[nH]2)s1	NS1 inh 4.5µM | NS1 inh valid inactive
CCCCCCCC1=CC2=C(Cl)C(=O)C(C)(OC(C)=O)C(=O)C2=CO1 (stereo unspecified)	none (no result: LmPK inh, NS1 inh, TbPYK inhibitor, AMA1-RON2 inh)
C[n+]1ccccc1/C=N/O	none
CC(C)NS(=O)(=O)c1ccc(OCC(=O)Nc2cccc(F)c2)cc1	NS1 inh inconclusive | NS1 inh valid inactive
COc1ccc(F)cc1S(=O)(=O)NCCc1sc2nc(-c3ccc(F)cc3)nn2c1C	none (no result: Giardia FBPA inh, LmPK inh, NS1 inh, AMA1-RON2 inh)
O=C1CN(C(=O)COC(=O)c2ccc(N3CCCCCC3)c([N+](=O)[O-])c2)c2ccccc2N1	NS1 inh 10µM | NS1 inh valid inactive
O=C(COC(=O)c1cc(-c2cccs2)nn1-c1ccccc1)Nc1ccc(Cl)c([N+](=O)[O-])c1	NS1 inh 11µM | NS1 inh valid inactive
CCCc1ccc2oc(C(=O)N(Cc3nccn3C)C(C)C)c(C)c2c1	NS1 inh inconclusive | NS1 inh valid inconclusive
Cc1cc2cc(CNC(=O)c3ccc(S(=O)(=O)N4CCOCC4)cc3)ccc2n1C	NS1 inh 11µM | NS1 inh valid inactive
CCc1nc2ccc(C(=O)Nc3ccc(OC)c(OC)c3)cn2c1N(C)Cc1nccs1	none (no result: Giardia FBPA inh, LmPK inh, NS1 inh)
CC(=O)Nc1ccc(C2NC(C(=O)O)CCC2C)cc1 (stereo unspecified)	none (no result: LmPK inh, NS1 inh, TbPYK inhibitor, AMA1-RON2 inh)
COc1ccc(C2C3C(=O)N(Cc4ccccc4)C(=O)C3ON2c2ccccc2)c(OC)c1OC (stereo unspecified)	none
CCC1=C2CC[C@H]3C(=O)N(c4ccccc4)C(=O)[C@H]3[C@H]2[C@@]2(C)C(=O)N(CC(=O)OC)C(=O)N2C1=O	none (no result: LmPK inh, NS1 inh, TbPYK inhibitor, AMA1-RON2 inh)
C=CCN1C(=O)CS/C1=C(\C#N)S(=O)(=O)c1ccc(C)cc1	NS1 inh 1.6µM | NS1 inh valid inactive
O=S(=O)(Nc1ccc(N2CCCCC2)cc1)c1ccccc1	NS1 inh inconclusive | NS1 inh valid inconclusive
Clc1ccc(CN2CCCN(Cc3ccc(Cl)cc3)C2c2cc3ccccc3c3ccccc23)cc1	none (no result: Giardia FBPA inh, LmPK inh, TbPYK inhibitor, AMA1-RON2 inh)
Cc1nnc(N2CCN(c3ccc(Cl)cc3)CC2)c2c1nnn2Cc1ccc(F)cc1	none (no result: Giardia FBPA inh, LmPK inh, NS1 inh, AMA1-RON2 inh)
Cc1oc(C)c2c(=O)ccc3c(c12)OC(N)=C(C#N)C3c1ccc(F)cc1 (stereo unspecified)	Giardia FBPA inh 5.6µM, NS1 inh 8.9µM | NS1 inh valid inactive
COc1ccc(Cn2c(C(=O)O)c(CNCCc3cc(OC)ccc3OC)c3ccc(C)cc32)cc1	none (no result: Giardia FBPA inh, LmPK inh, NS1 inh, AMA1-RON2 inh)
CCOc1cc(C#N)c(NC(=O)CSc2nnnn2-c2ccc(OC)cc2)cc1OCC	NS1 inh inconclusive | NS1 inh valid inactive
O=C(O)CC(c1ccc(F)cc1F)N1Cc2ccccc2C1=O (stereo unspecified)	none
Cc1noc(C)c1-c1cncnc1N(C)Cc1ccco1	none (no result: LmPK inh, NS1 inh, TbPYK inhibitor, AMA1-RON2 inh)
Cc1ccc(OCc2n[nH]c(=S)n2-c2ccc(Cl)cc2)cc1	Giardia FBPA inh inconclusive, TbPYK inhibitor inconclusive
Cc1c(OC(C)C(=O)NCC(O)c2ccccc2)ccc2c3c(c(=O)oc12)CCC3 (stereo unspecified)	none
CCCN1C(=O)C(O)(CC(=O)c2ccc(OC)c(OC)c2)c2ccccc21 (stereo unspecified)	none (no result: Giardia FBPA inh, LmPK inh, NS1 inh, AMA1-RON2 inh)
CN(C)S(=O)(=O)c1cccc(C(=O)OCC(=O)c2ccc3c(c2)NC(=O)CO3)c1	NS1 inh inconclusive | NS1 inh valid inactive
O=C(c1cnccn1)N1CCC2(CC1)CN(c1ncccn1)C2	none (no result: LmPK inh, NS1 inh, AMA1-RON2 inh)
C=CCn1c(SCc2ccccc2)nc(O)cc1=O	NS1 inh 6.3µM | NS1 inh valid inactive
O=C(O)CC(c1cccc2ccccc12)N1Cc2ccccc2C1=O (stereo unspecified)	NS1 inh inconclusive | NS1 inh valid inactive
COc1ccc(Nc2nnc(SCC(=O)c3cc(C)n(CC4CCCO4)c3C)s2)cc1 (stereo unspecified)	NS1 inh inconclusive | NS1 inh valid inactive
FC(F)(F)C(Cl)Br (stereo unspecified)	none (no result: Giardia FBPA inh, LmPK inh, NS1 inh, AMA1-RON2 inh)
CC(C)(C)c1ccc(S(=O)(=O)/C=C/C#N)cc1	none (no result: LmPK inh, TbPYK inhibitor, AMA1-RON2 inh)
COC(=O)c1ccc(N2NC(=O)/C(=C/c3cc(OC)c(O)c(OC)c3)C2=O)cc1	Giardia FBPA inh inconclusive, NS1 inh 3.5µM | NS1 inh valid inactive
CCCN(CCC)C1=N/C(=C\c2ccco2)C(=O)N1c1ccccc1	NS1 inh 1.1µM | NS1 inh valid inactive
Cc1cnc(Nc2ccc(F)cc2Cl)nc1-c1c[nH]c(C(=O)N[C@H](CO)c2cccc(Cl)c2)c1	none (no result: Giardia FBPA inh, LmPK inh, NS1 inh, AMA1-RON2 inh)
COc1cc(C(=O)Nc2ccc3oc(-c4ccc(C)c(Br)c4)nc3c2)cc(OC)c1OC	none (no result: Giardia FBPA inh, LmPK inh, NS1 inh, AMA1-RON2 inh)
Cc1cc2cc(CNC(=O)c3cccc([N+](=O)[O-])c3)ccc2n1C	none
COc1cccc(CNC(=O)c2ccc(S(=O)(=O)N3CCOCC3)cc2)c1	none (no result: Giardia FBPA inh, LmPK inh, NS1 inh)
COc1ccc2c(c1)O[C@@H](c1cccc(C(F)(F)F)c1)[C@H](OC(=O)NCc1ccco1)C2=O	none (no result: LmPK inh, NS1 inh, TbPYK inhibitor, AMA1-RON2 inh)
COc1ccc(-c2cn3c(n2)sc2cc(C(=O)NCc4cccs4)ccc23)cc1	none (no result: Giardia FBPA inh, LmPK inh, NS1 inh, AMA1-RON2 inh)
Cc1ccc(C(=O)OC/C(O)=C(\C#N)c2nc3ccccc3[nH]2)cc1S(=O)(=O)N1CCOCC1	NS1 inh 10µM | NS1 inh valid inactive
